PubChem BioAssay (NCI)
Values joined by “and” are separate entries in the source; they are usually repeats but may differ in a detail not shown here. Equal entries are not always repeated. The panel holds about 83,000 compounds, 20% with a hit somewhere; the sample as a whole holds those more often.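 Percent growth is the endpoint: 0 to 100 indicates growth inhibition (40 means 60% inhibition), 0 means no net growth, and negative values indicate cell death.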 Values without a mark were called inactive. Active and inactive are the calls of the source. Rule for the calls: active = growth percent below 10; inactive = the rest.

What follows are molecules tested on HL-60(TB) leukemia (assay: NCI-60 one-dose screen, 48 h (100 = growth as untreated, 0 = no growth, -100 = all killed)). Conditions: 10 µM unless noted.

Q: `CCOc1ccc(NC2=C(Cl)C(=O)c3ccccc3C2=O)cc1` was tested. Which growth did it give?
A: Its growth is 32%.

Q: `O=C(Nc1ccc(Br)cc1F)c1cc(F)ccc1O` was tested. Which growth did it give?
A: Its growth is -19.7% (active).

Q: With `O=C(Nc1ccc(F)cc1)c1ccccc1` as the molecule, how does the growth read?
A: The growth was 97.5%.

Q: With `C=C(c1ccc(C(=O)O)cc1)c1cc2c(cc1C)C(C)(C)CCC2(C)C` as the molecule, how does the growth read?
A: Its growth is 59.3% and 74.6%.

Q: With `COc1ccc(/C=C/C(=O)c2cc(O)ccc2O)cc1` as the molecule, how does the growth read?
A: The growth was 3.32% (active).

Q: With `Cc1nn(Cc2ccccc2)cc1C(=O)Nc1sc2c(c1C(N)=O)CCC(=O)C2` as the molecule, how does the growth read?
A: Its growth is -4.39% (active).

Q: For `CCOC(=O)Nc1ccc2c(c1)/C(=N\NC(N)=S)c1ccccc1-2`, which growth is on record?
A: The growth was 55.4% and 78.8%.

Q: `Cc1cc(Cl)ccc1NC(=O)c1cc2ccccc2cc1O` was tested. Which growth did it give?
A: Its growth is 1.45% (active).

Q: `O=Cc1ccccc1C(=O)O` was tested. Which growth did it give?
A: Its growth is 111%.

Q: With `CS(=O)(=O)Nc1cccc(C(=O)NCc2ccc(N3CCOCC3)cc2)c1` as the molecule, how does the growth read?
A: The growth was 91.9%.

Q: With `COc1cc(CC#N)c([N+](=O)[O-])cc1OC` as the molecule, how does the growth read?
A: Its growth is 92.6%.

Q: How did the growth turn out when `CC[C@]12C=CCN3CC[C@@]4(c5cc(NC(=O)CCC(=O)OCc6cn(Cc7ccc(F)cc7)nn6)c(OC)cc5N(C)[C@H]4[C@@](O)(C(=O)OC)[C@@H]1OC(C)=O)[C@@H]32` was run?
A: The growth was 96.8%.

Q: For `O=C(CN1CCOCC1)N1CCOCC1`, which growth is on record?
A: Its growth is 101% and 109%.

Q: For `Fc1ccc2nc(-c3cc(-c4ccc5c(c4)OCO5)n[nH]3)[nH]c2c1`, which growth is on record?
A: The growth was 13.9%.

Q: `O=C1c2cccnc2C(=O)c2c1c(C(=O)OCCN1CCCCC1)c1ccccn21` was tested. Which growth did it give?
A: Its growth is -46.5% (active).

Q: For `Cc1ccc(S(=O)(=O)Oc2ccc([N+](=O)[O-])cc2[N+](=O)[O-])cc1`, which growth is on record?
A: Its growth is 47.9%.

Q: Which growth does the source give for `O=[N+]([O-])c1cccc(-c2nc3cc4nc5ccccc5[nH]c4cc3n2)c1` here?
A: The growth was 91.5%.

Q: `CC(c1ccccc1)n1ccnc1CO` (stereo not given) was tested. Which growth did it give?
A: Its growth is 101%.

Q: How did the growth turn out when `CC(=O)N1N=C(c2ccc(Nc3nc(Nc4ccccc4)nc(Nc4ccccc4)n3)cc2)CC1c1cccc([N+](=O)[O-])c1` (stereo not given) was run?
A: The growth was 94.8%.

Q: How did the growth turn out when `CC(=O)Nc1cc(S(=O)(=O)O)cc2cc(S(=O)(=O)O)c(N=Nc3ccccc3)c(O)c12` was run?
A: Its growth is 109% and 94.3%.

Q: With `COc1ccc(C2=CC(c3ccc(OC)cc3Br)N3C=CSC3=N2)cc1` (stereo not given) as the molecule, how does the growth read?
A: The growth was 61.4%.

Q: `C=C1C(=O)O[C@H]2[C@H]1CC/C(COC(=O)NCc1ccc(OC)cc1)=C\CC[C@@]1(C)O[C@@H]21` was tested. Which growth did it give?
A: The growth was 11.1%.

Q: With `CCOc1cc2ncc(C#N)c(Nc3ccc(F)c(Cl)c3)c2cc1NC(=O)CC1CCSS1` (stereo not given) as the molecule, how does the growth read?
A: The growth was -33.9% (active).

Q: How did the growth turn out when `Oc1ccc(Cn2cc3c(c2-c2ccccc2)CCc2cnoc2-3)cc1` was run?
A: The growth was 93.8%.

Q: How did the growth turn out when `O=C1c2ccccc2C(=O)c2c1ccc1[nH]c(CCl)nc21` was run?
A: Its growth is -37.4% (active).

Q: With `O=C(N/N=C/c1cccc2ccccc12)C1CC1` as the molecule, how does the growth read?
A: Its growth is 71.3% and 95.7%.

Q: How did the growth turn out when `CCc1cc2c(c3ccc(C(=O)CBr)cc13)CCCC2` was run?
A: The growth was 97.7%.

Q: `O=C(O)C1CCCN1C(=O)OCc1ccccc1` (stereo not given) was tested. Which growth did it give?
A: The growth was 102%.

Q: With `Cc1nn(-c2ccccc2)c(Oc2ccccn2)c1-c1nc2ccccc2s1` as the molecule, how does the growth read?
A: Its growth is 85.3%.

Q: With `C=CC(=O)NCc1ccc(Nc2nccc(-c3ccc(N4CCCC4)c(C#N)c3)n2)cc1` as the molecule, how does the growth read?
A: Its growth is -12.9% (active).

Q: Which growth does the source give for `COc1cc(C(=O)n2nc(-c3cc(OC)c(OC)c(OC)c3)nc2N)cc(OC)c1OC` here?
A: The growth was 67.7%.

Q: How did the growth turn out when `N#CCCN1CCN(CCC#N)C1=S` was run?
A: The growth was 129%.

Q: `CN1CCN(Cc2ccc(NC(=O)c3[nH]ncc3Nc3ncnc4[nH]ccc34)cc2)CC1` was tested. Which growth did it give?
A: Its growth is -31.4% (active).

Q: `COc1ccc(-c2nn(-c3ccccc3)cc2/C=C2/SC(=S)N(C)C2=O)cc1` was tested. Which growth did it give?
A: The growth was 95.8%.

Q: How did the growth turn out when `CCc1cccc2c3c(sc12)C(c1ccc(F)cc1)C(C#N)=C(N)O3` (stereo not given) was run?
A: Its growth is 1.86% (active).

Q: For `COc1ccc(C(O)c2cc3c(N)c(C(=O)Nc4ccc(Cl)cc4)sc3nc2C)cc1` (stereo not given), which growth is on record?
A: Its growth is -50.1% (active).

Q: With `COc1ccc(Cc2nc3cc(OC)c(OC)cc3c(=O)[nH]2)cc1` as the molecule, how does the growth read?
A: The growth was 16.4%.

Q: How did the growth turn out when `O=c1[nH]cnc2c1ncn2C1OC(CO)C(O)C1O` (stereo not given) was run?
A: Its growth is 97.1% and 89.3% and 101%.

Q: Which growth does the source give for `Cc1cc(SCc2ccc(Cl)cc2Cl)nc(SCc2ccc(Cl)cc2Cl)n1` here?
A: The growth was 95.6%.

Q: With `COc1ccc2c(c1)C(=O)c1c-2c(OCCN(C)C)nc2cc(OC)ccc12` as the molecule, how does the growth read?
A: The growth was 27.2%.
